The text below walks through data of PubChem BioAssay.

For one test, the target named is Albumin (Bos taurus) (UniProt P02769). As to the kind of experiment: bovine serum albumin binders on microarray, profiling panel, artefact control for SMM control protein annotation, biochemical, small-molecule microarray, Alexa647 label, 635/667 nm fluorescence (AID 1118).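 Further: score merges 667 nm emission intensity and signal-to-noise per printed compound spot.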 The conditions noted are these: BSA-A647 binding, fluorescence 635 nm, higher = more signal.
Chain of Albumin (Bos taurus) (P02769 whole entry, looked up): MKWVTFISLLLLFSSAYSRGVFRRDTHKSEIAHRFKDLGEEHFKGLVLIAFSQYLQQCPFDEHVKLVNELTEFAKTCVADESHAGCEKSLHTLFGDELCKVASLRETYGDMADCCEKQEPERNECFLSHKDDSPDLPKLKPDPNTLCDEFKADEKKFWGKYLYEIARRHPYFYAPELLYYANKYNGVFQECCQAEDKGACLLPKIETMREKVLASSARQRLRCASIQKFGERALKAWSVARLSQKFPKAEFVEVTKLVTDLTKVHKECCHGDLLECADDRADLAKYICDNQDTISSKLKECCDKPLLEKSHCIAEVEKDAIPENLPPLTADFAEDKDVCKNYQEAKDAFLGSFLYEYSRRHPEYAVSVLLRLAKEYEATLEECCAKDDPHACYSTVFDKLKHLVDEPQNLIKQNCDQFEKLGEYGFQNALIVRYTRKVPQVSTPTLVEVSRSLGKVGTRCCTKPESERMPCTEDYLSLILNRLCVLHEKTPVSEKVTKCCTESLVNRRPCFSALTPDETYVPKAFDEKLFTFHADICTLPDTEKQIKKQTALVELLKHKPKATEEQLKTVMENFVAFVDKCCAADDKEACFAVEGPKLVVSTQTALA

A short description of test [1]: small-molecule microarray binders of probe aXIP, primary screen, biochemical, NeuroSMM set, 635/667 nm fluorescence (AID 1119).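 Further: probe is the protein aXip251-270 applied at 1 µg/mL to compound-printed slides; binding of probe to printed compounds measured as 667 nm fluorescence plus signal to noise.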 Conditions: higher = more signal, called active from +8 up or from −8 down.
A short description of test [2]: small-molecule binders of probe aNOTCH3, primary screen, biochemical, small-molecule microarray, 635/667 nm fluorescence (AID 1120).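 Further: probe is a biotin-tagged antibody raised against NOTCH3 rather than NOTCH3 protein; score merges spot fluorescence near 667 nm with spot signal to noise.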 The conditions noted are these: higher = more signal.
Test [3] is described as follows: small-molecule binders of probe aNOTCH2, primary screen, biochemical, small-molecule microarray, 635/667 nm fluorescence (AID 1121).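 Further: score merges feature fluorescence read at 667 nm with its signal to noise.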 Conditions: higher = more signal.
For test [4], the target named is Carbonic anhydrase 2 (Homo sapiens) (UniProt P00918). As to the kind of experiment: CAII small-molecule binders, profiling panel, biochemical, small-molecule microarray, Alexa647-labelled CAII (AID 1122). The conditions noted are these: CAII-A647 binding fluorescence, higher = more signal.
Test [5] is described as follows: COS7 lysate on small-molecule microarray, probe aHis, 635 nm (AID 1123).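 Further: z-score combines 667nm fluorescence intensity with signal-to-noise per printed compound spot.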 Conditions: COS7 cell lysate, fluorescence, higher = more signal.
Test [6] in a line: compound binding in COS7 lysate, probe aLAP1, primary screen, cell lysate, small-molecule microarray (AID 1124).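 Further: lysate comes from COS7 cells expressing LAP1 and is applied at 0.3 µg/mL; score merges spot fluorescence near 667 nm with signal-to-noise over triplicate slides.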 The conditions noted are these: probe aLAP1, fluorescence, higher = more signal.
The test system of a further test is Sam68 (KHDRBS1). The test can be described thus: Sam68 small-molecule binders, primary screen, biochemical, small-molecule microarray, 635 nm fluorescence (AID 1125).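 Further: score merges 667 nm channel intensity with signal to noise over triplicate slides.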 The conditions noted are these: small-molecule microarray binding, higher = more signal.
Test [7] deals with Chordin-like protein 2 (CHRDL2). The test can be described thus: CHRDL2 small-molecule binders, primary screen, biochemical, small-molecule microarray, 635 nm fluorescence (AID 1126).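 Further: printed compound slides probed with Chrdl2 protein at 4 µg/mL for 1 h at 4 C; score merges 667 nm emission intensity with signal to noise over three replicate slides.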 The conditions noted are these: small-molecule microarray binding, fluorescence 635 nm; higher = more signal.
For test [8], the target named is Concanavalin-A (Canavalia ensiformis) (UniProt P02866). As to the kind of experiment: ConA small-molecule binders, primary screen, artefact control for SMM control protein annotation, biochemical, small-molecule microarray, Alexa647 label, 635 nm (AID 1127).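 Further: z combines 667 nm emission intensity with signal-to-noise across three replicate slides.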 Conditions: ConA-A647 binding fluorescence, higher = more signal.
Chain of Concanavalin-A (Canavalia ensiformis) (P02866 whole entry, looked up): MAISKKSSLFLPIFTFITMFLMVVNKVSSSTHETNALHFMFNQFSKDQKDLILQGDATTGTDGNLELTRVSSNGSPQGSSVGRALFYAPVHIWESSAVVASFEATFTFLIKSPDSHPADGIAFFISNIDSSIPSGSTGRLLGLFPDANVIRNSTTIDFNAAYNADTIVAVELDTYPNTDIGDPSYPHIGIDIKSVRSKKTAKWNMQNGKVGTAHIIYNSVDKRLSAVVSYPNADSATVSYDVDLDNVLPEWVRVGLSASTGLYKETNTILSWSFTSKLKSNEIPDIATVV
Test [9] can be described thus: anti-His antibody binders, primary screen, artefact control for SMM control protein annotation, biochemical, small-molecule microarray, 635 nm fluorescence (AID 1128).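 Further: score merges feature fluorescence with signal-to-noise for each printed compound spot.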 Conditions: anti-His Alexa647 antibody binding, higher = more signal.
Test [10] has as its system Human papillomavirus type 1a E7 protein (residues 1-88). The test can be described thus: HPV1a E7 small-molecule binders, primary screen, biochemical, small-molecule microarray, residues 1-88, 635 nm (AID 1129). The conditions noted are these: small-molecule microarray binding, fluorescence 635 nm; higher = more signal.
Test [11] deals with Focal adhesion kinase 1 (Homo sapiens) (UniProt Q05397). The test can be described thus: small-molecule microarray binders of FAK, primary screen, biochemical, 635/667 nm fluorescence, BSA, DTT (AID 1130).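 Further: composite of spot emission at 667 nm and signal to noise over triplicate slides.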 The conditions noted are these: PTK2 binding, 635 nm fluorescence, higher = more signal.
Chain of Focal adhesion kinase 1 (Homo sapiens) (Q05397 whole entry, looked up): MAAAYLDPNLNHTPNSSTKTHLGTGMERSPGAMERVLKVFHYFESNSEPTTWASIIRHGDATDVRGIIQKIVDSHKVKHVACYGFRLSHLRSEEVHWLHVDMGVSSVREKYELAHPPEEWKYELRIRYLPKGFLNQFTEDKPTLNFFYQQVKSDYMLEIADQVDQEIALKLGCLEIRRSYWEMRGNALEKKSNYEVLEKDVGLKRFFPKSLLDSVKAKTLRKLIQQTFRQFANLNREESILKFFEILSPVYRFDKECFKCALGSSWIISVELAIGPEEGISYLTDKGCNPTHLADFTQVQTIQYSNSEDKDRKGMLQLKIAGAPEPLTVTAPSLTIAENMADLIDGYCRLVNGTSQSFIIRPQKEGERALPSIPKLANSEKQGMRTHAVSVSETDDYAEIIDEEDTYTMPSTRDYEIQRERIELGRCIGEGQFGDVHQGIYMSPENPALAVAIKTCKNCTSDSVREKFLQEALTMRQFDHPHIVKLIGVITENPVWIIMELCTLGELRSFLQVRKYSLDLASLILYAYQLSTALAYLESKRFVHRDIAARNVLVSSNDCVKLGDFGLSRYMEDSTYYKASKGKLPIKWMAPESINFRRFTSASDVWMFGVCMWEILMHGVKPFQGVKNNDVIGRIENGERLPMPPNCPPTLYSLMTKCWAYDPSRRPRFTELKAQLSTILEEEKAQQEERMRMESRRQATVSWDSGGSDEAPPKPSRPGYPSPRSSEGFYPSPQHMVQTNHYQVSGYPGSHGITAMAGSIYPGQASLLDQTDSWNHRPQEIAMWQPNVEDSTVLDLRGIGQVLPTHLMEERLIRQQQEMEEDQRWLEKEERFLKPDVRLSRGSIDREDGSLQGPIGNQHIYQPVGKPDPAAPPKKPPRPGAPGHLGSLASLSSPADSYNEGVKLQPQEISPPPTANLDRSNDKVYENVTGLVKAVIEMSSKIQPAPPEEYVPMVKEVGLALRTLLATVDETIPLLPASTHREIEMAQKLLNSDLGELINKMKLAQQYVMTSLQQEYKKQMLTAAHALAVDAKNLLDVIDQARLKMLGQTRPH
For test [12], the system named is Fibrinogen (Alexa647-labelled). As to the kind of experiment: fibrinogen binders on compound microarrays, profiling panel, artefact control for SMM control-protein annotation, biochemical, small-molecule microarray, 635/667 nm fluorescence (AID 1131).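 Further: z-score merges 667 nm fluorescence with per-spot signal-to-noise over triplicate slides.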 Conditions: fibrinogen-A647 binding fluorescence, higher = more signal.
For test [13], the target named is Follistatin (Homo sapiens) (UniProt P19883). As to the kind of experiment: follistatin binders on small-molecule microarrays, primary screen, biochemical, small-molecule microarray, 635/667 nm fluorescence (AID 1132). Conditions: FST binding, 635 nm fluorescence, higher = more signal.
Chain of Follistatin (Homo sapiens) (P19883 whole entry, looked up): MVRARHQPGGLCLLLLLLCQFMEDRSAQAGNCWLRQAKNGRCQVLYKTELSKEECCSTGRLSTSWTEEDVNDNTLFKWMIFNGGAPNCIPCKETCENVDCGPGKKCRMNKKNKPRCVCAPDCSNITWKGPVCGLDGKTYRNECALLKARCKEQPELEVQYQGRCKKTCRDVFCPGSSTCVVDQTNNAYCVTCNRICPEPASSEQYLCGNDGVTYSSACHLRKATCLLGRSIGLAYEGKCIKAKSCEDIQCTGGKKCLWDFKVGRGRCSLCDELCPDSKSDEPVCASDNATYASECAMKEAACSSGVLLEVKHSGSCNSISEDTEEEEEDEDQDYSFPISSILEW
For test [14], the target named is Fibroblast growth factor 2 (Homo sapiens) (UniProt P09038). The test can be described thus: FGF2 binders on small-molecule microarrays, primary screen, biochemical, small-molecule microarray, 635/667 nm fluorescence (AID 1133). Conditions: small-molecule microarray binding, FGF2, fluorescence 635/667; higher = more signal.
Chain of Fibroblast growth factor 2 (Homo sapiens) (P09038 whole entry, looked up): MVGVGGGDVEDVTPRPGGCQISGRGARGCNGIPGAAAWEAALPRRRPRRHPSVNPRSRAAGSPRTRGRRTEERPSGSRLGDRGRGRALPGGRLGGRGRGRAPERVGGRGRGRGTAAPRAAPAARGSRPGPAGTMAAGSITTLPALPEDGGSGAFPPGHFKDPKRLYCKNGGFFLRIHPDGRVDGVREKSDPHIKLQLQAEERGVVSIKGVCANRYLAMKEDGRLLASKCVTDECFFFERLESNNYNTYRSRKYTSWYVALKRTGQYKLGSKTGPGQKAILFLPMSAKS
Test [15] in a line: mitochondrial membrane potential change in A549 cells, profiling panel, cell-based, JC-1 fluorescence, basal, 24 h, 100 nL (AID 1138).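 Further: A549 lung adenocarcinoma cells under basal conditions with no added stimulus; test concentration not given here.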 The conditions noted are these: higher = more signal.
The subject of a further test is Lefty1. As to the kind of experiment: Lefty1 binders on small-molecule microarrays, primary screen, biochemical, small-molecule microarray, 635/667 nm fluorescence (AID 1139). The conditions noted are these: small-molecule microarray binding, fluorescence 635/667; higher = more signal.
In test [16] the test system is wheat germ agglutinin (Triticum aestivum), Alexa647-labelled. The test can be described thus: wheat germ agglutinin binders on compound microarrays, profiling panel, artefact control for SMM control-protein annotation, biochemical, small-molecule microarray, 635/667 nm fluorescence (AID 1140).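 Further: score merges 667 nm feature emission with signal to noise over triplicate slides.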 The conditions noted are these: WGA-A647 binding, 635 nm fluorescence, higher = more signal.

The target in test [17] is Luciferin 4-monooxygenase (Photinus pyralis) (UniProt P08659). As to the kind of experiment: firefly luciferase enzyme inhibitors, primary screen, biochemical, luminescence, purified enzyme, 2006 set (AID 1141).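 Further: cell-free assay with purified firefly luciferase at 100 ng per well in PBS; test concentration not given here.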 The conditions noted are these: SteadyGlo luminescence, 30 min, higher = more signal, called active from +8 up or from −8 down.
Chain of Luciferin 4-monooxygenase (Photinus pyralis) (P08659 whole entry, looked up): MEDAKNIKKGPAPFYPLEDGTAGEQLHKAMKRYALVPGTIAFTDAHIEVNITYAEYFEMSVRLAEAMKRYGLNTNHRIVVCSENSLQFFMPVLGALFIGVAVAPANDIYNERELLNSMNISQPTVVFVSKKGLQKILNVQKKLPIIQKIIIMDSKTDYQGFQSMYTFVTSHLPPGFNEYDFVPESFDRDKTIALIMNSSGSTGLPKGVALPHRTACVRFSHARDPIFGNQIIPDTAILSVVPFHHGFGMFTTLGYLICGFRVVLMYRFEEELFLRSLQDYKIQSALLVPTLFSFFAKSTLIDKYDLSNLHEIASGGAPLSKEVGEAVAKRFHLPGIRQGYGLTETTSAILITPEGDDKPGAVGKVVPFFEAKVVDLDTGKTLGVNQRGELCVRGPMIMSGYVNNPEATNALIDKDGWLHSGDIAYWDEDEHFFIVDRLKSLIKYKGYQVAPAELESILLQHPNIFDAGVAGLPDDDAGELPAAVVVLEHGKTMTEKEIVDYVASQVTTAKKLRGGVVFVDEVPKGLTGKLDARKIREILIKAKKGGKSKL

The source made the active and inactive calls.

In the case of `CCOC(=O)C1=CC[C@@H](c2ccccc2)N(S(=O)(=O)c2ccc(C)cc2)[C@H]1C`, the composite z-score with Albumin (Bos taurus) was found to be 0.972; in [2] it was 0.29; in test [3], 0.0832; in test [4] it was 0.671; in test [5] it was 2.49; in test [6] it was 0.689. Moreover, the composite z-score in the test with Sam68 (KHDRBS1) was found to be 1.29; in test [7], 0.416; in test [8], 1.05; in test [9] it was 1.18; in test [10] it was 1.24; in test [11], 0.147. For the same compound, the composite z-score was 1.02 in test [12]; 0.92 in [13]; 0.952 in test [14]; 0.778 with Lefty1; 0.457 in test [16]. The composite Z-score in [1] was 0.102 (inactive). In addition, the z-score in test [15] is 3.66; in test [17], 0.347 (inactive).

With `COc1ccc(CCNC(=O)[C@@]2(c3ccc([N+](=O)[O-])cc3)CC(=O)N(C(C)C)[C@@H]2c2ccc(CO)cc2)cc1`, the composite z-score was 0.0638 in the test with Albumin (Bos taurus); -0.331 in test [2]; -0.154 in [3]; 0.748 in [4]; 0.462 in test [5]; 0.451 in test [6]. For the same compound, the composite z-score was -0.549 with Sam68 (KHDRBS1); -2.5 in test [7]; -0.895 in [8]; -0.601 in test [9]; -0.622 in test [10]; -0.637 in test [11]. Also, the composite z-score is -2.13 in [12]; -0.669 in test [13]; -0.848 in [14]; -2.2 in the test with Lefty1; -0.81 in test [16]. In addition, the composite Z-score in test [1] was 0.265 (inactive). For the same compound, the z-score is 0.774 in [15] and -0.939 (inactive) in [17].

Turning to `CCCC[C@@H]1C[C@H]1[C@@H](NC(=O)c1cccs1)c1ccc(Cl)cc1`, the composite z-score with Albumin (Bos taurus) is 0.804; in test [2], -0.201; in test [3] it was -0.0956; in [4], -0.346; in [5], 1.08; in [6], -0.0875. The composite z-score in the test with Sam68 (KHDRBS1) was -0.858; in test [7], -1.66; in test [8], -0.782; in test [9], -0.492; in test [10] it was -1.19; in [11] it was -0.393. Also, the composite z-score in [12] was -1.26; in test [13], -1.44; in test [14], -1.6; in the test with Lefty1, -1.58; in test [16], -0.746. Further, the composite Z-score in test [1] is 2.33 (inactive). Also, the figures for the z-score in [15] and in test [17] were -0.363 and 0.191 (inactive), respectively.

`CC(C)(C)OC(=O)CC[C@]1(C(=O)N2CCCCC2)N=C(c2ccc(OCCCO)cc2)O[C@H]1c1ccccc1`: the composite z-score in the test with Albumin (Bos taurus) is 0.806; in test [2], 0.261; in test [3], -0.127; in test [4], 0.741; in test [5], 2.94; in test [6], 0.708. Further, the composite z-score stood at 1.28 with Sam68 (KHDRBS1); 0.261 in test [7]; 1.13 in test [8]; 1.81 in [9]; 1.2 in test [10]; 0.717 in test [11]. The composite z-score in test [12] turned out to be 0.985; in [13] it was 1.24; in [14], 1.15; in the test on Lefty1, 1.01; in [16], 1.27. The composite Z-score in test [1] was -0.0084 (inactive). Besides, the z-score was 1.98 in test [15] and -2.85 (inactive) in [17].

For the compound `O=C1NC(=O)C2C1C=CC(C(O)C=Cc1ccc([N+](=O)[O-])cc1)N2Nc1ccccn1` (stereo not given), the composite z-score with Albumin (Bos taurus) is -0.0573; in [2] it was 0.0104; in test [3] it was 0.0337; in [4], 0.863; in [5] it was 1.4; in test [6], 1.07. The composite z-score is -0.257 in the test with Sam68 (KHDRBS1); 1.39 in [7]; 0.367 in test [8]; 2.75 in test [9]; 0.235 in [10]; -0.0708 in [11]. The composite z-score amounted to 0.123 in test [12]; 0.637 in test [13]; 1.92 in test [14]; 0.509 in the test with Lefty1; 0.551 in test [16]. Besides, the composite Z-score in [1] is 1.28 (inactive). The figures for the z-score in [15] and in test [17] were 0.361 and -1.07 (inactive), respectively.
